Here are results for 37 compounds from PubChem BioAssay (EPA / NIEHS).

Molecules are shown by their SMILES. Values joined by “and” are separate entries in the source; they are usually repeats but may differ in a detail not shown here. Identical values can stand only once. Some compounds were tested as several samples or in several runs, with calls that do not always agree. Active and inactive are the calls of the source. How the source made its calls: active means hit-call score of the fitted dose curve at least 0.9, where 1 is the maximum; inactive means score below 0.9.

For orientation: AC50 means the concentration at which the activity in the assay is half-maximal.

Sequence of E-selectin (Homo sapiens) (P16581 whole entry, looked up): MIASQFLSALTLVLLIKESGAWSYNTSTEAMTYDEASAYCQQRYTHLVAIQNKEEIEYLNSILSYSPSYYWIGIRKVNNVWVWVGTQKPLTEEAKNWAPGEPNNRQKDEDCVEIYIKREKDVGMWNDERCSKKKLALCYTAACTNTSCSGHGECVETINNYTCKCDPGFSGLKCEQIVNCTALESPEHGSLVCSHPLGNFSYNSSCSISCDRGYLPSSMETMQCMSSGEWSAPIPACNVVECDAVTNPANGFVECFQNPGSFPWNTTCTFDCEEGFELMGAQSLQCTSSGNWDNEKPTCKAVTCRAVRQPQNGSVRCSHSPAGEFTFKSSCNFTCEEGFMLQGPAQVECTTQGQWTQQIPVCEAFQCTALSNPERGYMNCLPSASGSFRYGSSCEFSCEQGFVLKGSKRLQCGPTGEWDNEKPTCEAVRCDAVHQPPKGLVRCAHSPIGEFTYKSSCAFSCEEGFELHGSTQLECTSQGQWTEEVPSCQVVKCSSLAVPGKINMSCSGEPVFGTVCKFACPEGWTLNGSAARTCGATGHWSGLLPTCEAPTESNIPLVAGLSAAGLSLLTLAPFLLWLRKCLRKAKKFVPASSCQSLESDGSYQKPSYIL

Read-out in this experiment: E-selectin (Homo sapiens) (UniProt P16581)
Description: BSK_IMphg_ESelectin: BioMAP Diversity Plus: IMphg Assay for Eselectin Biomarker Activity (AID 2284291). Conditions: primary human endothelial cells with macrophages. The protocol: BSK_IMphg is a cell-based, multiplexed-readout assay that uses venular endothelial cells and macrophages, a human vascular primary cell, with measurements taken at 24 hours after chemical dosing in a microplate: 96-well plate.BSK_IMphg_ESelectin is an assay component measured in the BSK_IMphg assay. It measures E-selectin antibody related to regulation of gene expression using ELISA technology.Data from the assay component BSK_IMphg_ESelectin was analyzed at the endpoint, BSK_IMphg_ESelectin, in the positive analysis fitting direction relative to DMSO as the negative control and baseline of activity. Using a type of binding reporter, gain or loss-of-signal activity can be used to understand protein changes. To generalize the intended target to other relatable targets, this assay endpoint is annotated to the 'cell adhesion molecules' intended target family, where the subfamily is 'selectins'.
The levels of cell surface (or secreted, indicated by the prefix "s") biomarker endpoints were measured by ELISA. Overt cytotoxicity to cells in confluent adherent cultures (all systems other than the BT system) was assessed by measuring total protein levels using sulforhodamine B (SRB) staining in parallel cultures at the time of biomarker measurements, indicated as SRB endpoints. For proliferation assays for adherent cell types, individual cell types are cultured at sub-confluence and relative cell numbers quantified by SRB staining at time points optimized for each system (48 h: 3C and CASM3C systems; 72 h: BT and HDF3CGF systems; 96 h: SAg system). SRB was performed by staining cells with 0.1% SRB after fixation with 10% TCA and reading wells at 560 nm.Viability and proliferation of PBMC (T cells) was quantified by Alamar Blue reduction for the SAg and BT systems. For PBMC viability (referred to as PBMC Cytotoxicity within the assay endpoint names), cells were plated (75,000/well in a 96-well plate) and then chemical samples added for 1 h before addition of activators, SEB and TSST-1 (20 ng/mL final concentration each). Cells were incubated for 90 h. Then, Alamar Blue (20 uL/well) (Invitrogen, Cat DAL1100) was added for 6 h, and the plates were read with a fluorescence microplate reader at 546/580 nm (excitation/emission). For PBMC proliferation, cells were plated and activated as above but incubated for only 16 h prior to addition of Alamar Blue. Plates were read after 6 h.
Turning to `O=P(O)(O)OCCC(F)(F)C(F)(F)C(F)(F)C(F)(F)C(F)(F)C(F)(F)F`, the concentration at half-maximal activity (AC50) was 5.46 µM (active) and the result was inactive. Regarding `FC(F)(Br)C(F)(F)C(F)(F)C(F)(F)C(F)(F)C(F)(F)Br`, the outcome was inactive.

Consider `C=C(C)C(=O)OCC(F)(F)C(F)(F)C(F)(F)C(F)(F)C(F)(F)C(F)(F)C(F)(F)F`, for which the result was inactive.

For the compound `OCC(F)(F)C(F)(F)C(F)(F)C(F)(F)C(F)(F)C(F)(F)F`, the result was inactive. On the same count and under the same terms, the value for `OCC(F)(F)C(F)(F)C(F)(F)C(F)F` was “inactive”; that for `FC(F)(F)C(F)(F)C(F)(F)C(F)(F)C(F)(F)C(F)(F)CC1CO1` (stereo not given) was “inactive”. As for `O=C(O)C(F)(F)C(F)(F)C(F)(F)C(F)(F)C(F)(F)C(F)(F)C(F)(F)C(F)(F)C(F)(F)C(F)F`, the outcome was inactive. Turning to `OCCCC(F)(F)C(F)(F)C(F)(F)F`, the outcome was inactive. `COC(=O)CCC(F)(F)C(F)(F)C(F)(F)C(F)(F)F`: the outcome was inactive.

As to `CC(C)(C)C(=O)CC(=O)C(F)(F)C(F)(F)C(F)(F)F`, the result was inactive. Take `FC(F)(F)C(F)(F)C(F)(F)C(F)(F)C(F)(F)C(F)(F)C(F)(F)C(F)(F)CCS`: the result was inactive. For `FC(F)(F)C(F)(F)CNCC(F)(F)C(F)(F)F`, the outcome was inactive. On to `O=C(Cl)C(F)(F)C(F)(F)C(F)(F)C(F)(F)C(F)(F)C(F)(F)C(F)(F)C(F)(F)F`, for which the half-maximal activity concentration (AC50) was 40.2 µM (active) and the outcome was inactive. `NC(=O)C(F)(F)C(F)(F)C(F)(F)C(F)(F)F`: the outcome was inactive.

Regarding `FC(F)(F)C(F)(F)C(F)(F)C(F)(F)CCI`, the result was inactive. Regarding `OCCCC(F)(F)C(F)(F)C(F)(F)C(F)(F)C(F)(F)C(F)(F)C(F)(F)F`, the outcome was inactive and the AC50 is 45.4 µM (active). As to `C=CC(=O)OCC(F)(F)C(F)(F)C(F)(F)C(F)(F)COC(=O)C=C`, the half-maximal activity concentration (AC50) was 25.1 µM (active) and 31.3 µM (active).

For the compound `FC(F)(F)C(F)(F)C(F)(F)C(F)(F)C(F)(F)C(F)(F)C(F)(F)Br`, the outcome was inactive. Same read-out and setting: the value for `FC(F)(F)C(F)(F)C(F)(F)CI` was “inactive”; that for `O=C(O)C(F)(F)C(F)(F)C(F)(F)C(F)(F)C(F)(F)C(F)(F)C(F)(F)C(F)(F)C(F)(F)C(F)(F)C(F)(F)C(F)(F)F` was “inactive”.

As for `FC(F)(F)C(F)(F)C(F)(F)C(F)(F)C(F)(F)C(F)(F)C(F)(F)C(F)(F)F`, the result was inactive. In the case of `C=CC(F)(F)C(F)(F)C(F)(F)C(F)(F)C(F)(F)C(F)(F)C(F)(F)C(F)(F)F`, the outcome was inactive. For `O=S(=O)(O)C(F)(F)C(F)(F)C(F)(F)C(F)(F)C(F)(F)C(F)(F)C(F)(F)F`, the result was inactive.

On to `Cc1ccc(S(=O)(=O)OCC(F)(F)C(F)(F)C(F)(F)C(F)(F)C(F)(F)C(F)F)cc1`, for which the result was inactive. For the compound `OCC(F)(F)C(F)(F)C(F)(F)C(F)(F)C(F)(F)C(F)F`, the outcome was inactive. As to `O=C(O)C(F)(F)C(F)(F)F`, the outcome was inactive. As to `O=C(O)C(F)(F)C(F)(F)C(F)F`, the outcome was inactive. On the same count and under the same terms, the value for `C=C(C)C(=O)OCCC(F)(F)C(F)(F)C(F)(F)C(F)(F)C(F)(C(F)(F)F)C(F)(F)F` was “inactive”; that for `FC(F)(F)C(F)(F)C(F)(F)C(F)(F)C(F)(F)C(F)(F)CCS` was “inactive”. With `C=CC(=O)OCC(F)(F)C(F)(F)C(F)(F)C(F)(F)C(F)(F)C(F)(F)C(F)(F)F`, the outcome was inactive.

For the compound `C=CC(F)(F)C(F)(F)C(F)(F)C(F)(F)C(F)(F)C(F)(F)C(F)(F)C(F)(F)C=C`, the result was inactive. As for `CCO[Si](CCC(F)(F)C(F)(F)C(F)(F)C(F)(F)C(F)(F)C(F)(F)F)(OCC)OCC`, the result was inactive. Consider `CCCCCCCCC(F)(F)C(F)(F)C(F)(F)C(F)(F)C(F)(F)C(F)(F)F`, for which the outcome was inactive. `O=C(O)C(F)(OC(F)(F)C(F)(OC(F)(F)C(F)(OC(F)(F)C(F)(F)C(F)(F)F)C(F)(F)F)C(F)(F)F)C(F)(F)F` (stereo not given): the result was inactive.

For `O=C(O)C(F)(OC(F)(F)C(F)(OC(F)(F)C(F)(F)C(F)(F)F)C(F)(F)F)C(F)(F)F` (stereo not given), the outcome was inactive. Regarding `OCC(F)(F)C(F)(F)C(F)(F)F`, the result was inactive. `FC(F)(F)C(F)(F)C(F)(F)C(F)(F)C(F)(F)CCI`: the outcome was inactive.
